Structures are written as SMILES.

Test [1] concerns Human papillomavirus type 1a protein E7 (residues 44-93). As to the kind of experiment: HPV1a E7 fragment binders on microarrays, primary screen, biochemical, small-molecule microarray, residues 44-93, 635 nm fluorescence (AID 1108).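 Further: E7 fragment applied at 1 µg/mL in TBST for 1 h at 4 C; score combines spot fluorescence with its signal to noise ratio.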 Conditions: small-molecule microarray binding, fluorescence 635 nm; higher = more signal.
Test [2] in a line: modulators of HCV replicon luciferase signal, primary screen, HCV replication inhibitor project, Huh7 cells, luciferase reporter (AID 1109).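 Further: huh7 hepatoma cells harbouring a luciferase neomycin HCV replicon reporter; luciferase luminescence as measure of HCV replicon replication; test concentration not given here.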 Conditions: 48 h, higher = more signal.
In test [3] the target is Left-right determination factor 2 (Homo sapiens) (UniProt O00292). Nature of the test: LEFTY2 binders on small-molecule microarrays, primary screen, biochemical, small-molecule microarray, 635 nm fluorescence scan (AID 1110). The conditions noted are these: LEFTY2 binding, higher = more signal.
Sequence of Left-right determination factor 2 (Homo sapiens) (O00292 whole entry, looked up): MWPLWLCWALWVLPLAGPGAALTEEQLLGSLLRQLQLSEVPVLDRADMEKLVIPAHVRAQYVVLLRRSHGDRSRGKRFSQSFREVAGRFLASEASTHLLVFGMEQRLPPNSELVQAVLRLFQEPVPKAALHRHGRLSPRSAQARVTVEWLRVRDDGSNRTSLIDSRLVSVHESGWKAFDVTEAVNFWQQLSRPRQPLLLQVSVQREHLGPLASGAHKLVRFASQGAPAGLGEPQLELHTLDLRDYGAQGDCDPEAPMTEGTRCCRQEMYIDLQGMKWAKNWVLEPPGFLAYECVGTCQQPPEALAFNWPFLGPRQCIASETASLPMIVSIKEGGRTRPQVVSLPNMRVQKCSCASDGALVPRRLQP
Test [4] deals with Calmodulin-1 (Homo sapiens) (UniProt P0DP23). As to the kind of experiment: CALM1 binders on microarrays, EGTA buffer, profiling panel, biochemical, small-molecule microarray, Cy5-labelled CALM1 (AID 1111).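 Further: labelled calmodulin applied in Tris saline Tween buffer holding calcium plus EGTA and DTT.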 Conditions: Cy5-CALM1 binding fluorescence, higher = more signal.
The target is the same in test [5]. As to the kind of experiment: calcium-bound CALM1 binders on microarrays, profiling panel, artefact control for SMM control-protein annotation, biochemical, small-molecule microarray, Cy5-labelled CALM1, plus calcium (AID 1112).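 Further: score merges spot fluorescence with signal to noise from triplicate slides.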 Conditions: Cy5-CALM1 binding fluorescence, higher = more signal.
The nature of test [6]: small-molecule microarray binders of probe aWnt5a, primary screen, biochemical, biotinylated probe, 635/667 nm fluorescence (AID 1113).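 Further: score merges 667 nm fluorescence intensity with signal-to-noise per printed feature.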 The conditions noted are these: higher = more signal.
Test [7] can be described thus: small-molecule microarray binders of probe aShh, primary screen, biochemical, biotinylated probe, 635/667 nm fluorescence (AID 1114).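 Further: probe is biotin-labelled aShh protein from a stem cell growth factor screen; measures binding of labelled protein to compounds printed on the slide; score merges feature fluorescence at 667 nm with signal-to-noise.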 The conditions noted are these: higher = more signal.
The nature of test [8]: small-molecule microarray binders of probe aNog, primary screen, biochemical, biotinylated probe, 635/667 nm fluorescence (AID 1115).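 Further: probe is biotinylated aNog protein used at 0.15 µg/mL for 1 h at 4 C; z-score combines 667 nm fluorescence of each spot with its signal to noise.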 The conditions noted are these: higher = more signal.
In test [9] the target is Torsin-1A-interacting protein 1 (Homo sapiens) (UniProt Q5JTV8). Nature of the test: LAP1 binders from COS7 cell lysate, primary screen, small-molecule microarray, 635/667 nm fluorescence (AID 1116). Conditions: COS7-hLAP1 lysate binding, 635 nm fluorescence, higher = more signal.
Sequence of Torsin-1A-interacting protein 1 (Homo sapiens) (Q5JTV8 whole entry, looked up): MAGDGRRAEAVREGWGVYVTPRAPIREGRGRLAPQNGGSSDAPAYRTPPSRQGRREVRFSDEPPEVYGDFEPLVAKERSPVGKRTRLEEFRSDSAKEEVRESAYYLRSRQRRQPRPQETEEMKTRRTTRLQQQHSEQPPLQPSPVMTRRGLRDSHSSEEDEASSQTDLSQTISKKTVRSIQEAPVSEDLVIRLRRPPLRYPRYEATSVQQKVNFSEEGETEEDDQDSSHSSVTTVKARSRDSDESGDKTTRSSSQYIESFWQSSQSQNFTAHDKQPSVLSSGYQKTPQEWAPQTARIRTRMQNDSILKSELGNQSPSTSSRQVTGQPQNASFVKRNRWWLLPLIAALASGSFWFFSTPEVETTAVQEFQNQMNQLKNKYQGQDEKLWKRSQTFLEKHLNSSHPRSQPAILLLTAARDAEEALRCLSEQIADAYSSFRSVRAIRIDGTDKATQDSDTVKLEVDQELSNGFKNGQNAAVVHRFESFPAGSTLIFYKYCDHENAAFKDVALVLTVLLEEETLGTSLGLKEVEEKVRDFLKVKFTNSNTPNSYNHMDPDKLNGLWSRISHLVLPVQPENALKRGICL
Test [10] concerns the target Alpha-bungarotoxin (Bungarus multicinctus) (UniProt P60615). Nature of the test: alpha-bungarotoxin binders on microarray, profiling panel, artefact control for SMM control protein annotation, biochemical, small-molecule microarray, Alexa647 label, 635/667 nm fluorescence (AID 1117). Conditions: alpha-BTX-A647 binding fluorescence, higher = more signal.

Sequence of Alpha-bungarotoxin (Bungarus multicinctus) (P60615 whole entry, looked up): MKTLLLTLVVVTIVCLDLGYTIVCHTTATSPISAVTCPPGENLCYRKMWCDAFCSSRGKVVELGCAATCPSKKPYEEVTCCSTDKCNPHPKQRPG

Consider `O=C(NN=C1C[C@@H](O)[C@@H](O)[C@@H]2[C@@H]3C(=O)N(C[C@@H]4CCCO4)C(=O)[C@@H]3CC[C@H]12)OCc1ccccc1`, for which the composite z-score in [1] is -0.453; in [3] it was -0.156; in test [4], 0.0715; in test [5] it was 0.226; in [6], 0.0377; in test [7] it was -0.0146. Also, the composite z-score in test [8] amounted to 0.154; in [9], 0.349; in test [10], 0.275. This compound also yielded a z-score in test [2] of 1.16.

Turning to `CO[C@H]1COC(=O)CC=C[C@@H](C)[C@H](NS(=O)(=O)c2ccc(C)cc2)COC(=O)CCC[C@@H]1C`, the composite z-score was 0.106 in [1]; 0.8 in test [3]; -0.789 in [4]; -1.3 in test [5]; -0.154 in test [6]; -0.188 in [7]. For the same compound, the composite z-score in test [8] is -0.321; in [9] it was 0.784; in [10] it was 0.493. For the same compound, the z-score in test [2] is -2.24.

`C[C@@H]1CC[C@H]2C(=O)O[C@@H](Cc3ccccc3)CN2[C@H]1c1ccc(Br)cc1`: the composite z-score in [1] was 0.712; in test [3], 0.276; in [4], 0.134; in test [5], 0.216; in [6] it was -0.118; in test [7], -0.221. Also, the composite z-score in test [8] was -0.158; in [9], 0.579; in [10], 0.198. In addition, the z-score in test [2] amounted to 0.166.

For `COC(=O)CC=C[C@@H](C)[C@@H](C=NO[C@@H]1O[C@H](COC(C)=O)[C@@H](OC(C)=O)[C@H](OC(C)=O)[C@H]1OC(C)=O)OC`, the composite z-score was -0.428 in test [1]; 0.499 in [3]; -0.937 in [4]; -1.48 in test [5]; -0.175 in test [6]; -0.309 in test [7]. The results for the composite z-score in [8], in [9] and in test [10] were -0.249, -0.461 and -0.463, respectively. This compound also registered a z-score in test [2] of -1.57.

Turning to `C=CC[C@@H]1C=C[C@H](ON=C[C@@H](C)[C@H](OCc2ccccc2)C(C)C)[C@@H](CO)O1`, the composite z-score is 0.0248 in [1]; -0.0977 in [3]; -1.07 in [4]; -0.0781 in test [5]; -0.101 in test [6]; -0.186 in test [7]. Moreover, the figures for the composite z-score in [8], in test [9] and in [10] were -0.4, -0.159 and -0.901, respectively. Further, the z-score in test [2] was -2.12.

For `CC(C)CON=C1C[C@@H](O)[C@@H](O)[C@@H]2[C@@H]3C(=O)N(C[C@@H]4CCCO4)C(=O)[C@@H]3CC[C@@H]12`, the composite z-score was 0.267 in test [1]; 0.0128 in [3]; -0.333 in test [4]; 0.0901 in [5]; -0.173 in [6]; -0.123 in test [7]. Further, the composite z-score in [8] was -0.103; in test [9] it was -0.419; in test [10], 0.678. In test [2], this compound displayed a z-score of 0.444.

Take `COC(=O)CC=C[C@@H](C)[C@@H](C=NOC[C@H]1O[C@H](c2ccccc2)C=C[C@@H]1Oc1ccc(OC)cc1)OC`: the composite z-score in test [1] was -0.585; in test [3], -0.255; in test [4] it was -1.15; in test [5], -1.27; in [6] it was -0.106; in test [7] it was -0.243. Further, the composite z-score in test [8] is -0.44; in test [9] it was -0.37; in test [10] it was -0.262. In test [2], the z-score was -1.7.

For the compound `COc1ccc(COC(=O)NN=C2C[C@@H](O)[C@@H](O)[C@@H]3[C@@H]4C(=O)N(Cc5ccccc5)C(=O)[C@@H]4CC[C@H]23)cc1`, the composite z-score in test [1] is 1.36; in test [3] it was -0.475; in [4] it was 0.0114; in [5], -0.435; in test [6], -0.0758; in test [7], -0.206. Also, the composite z-score in test [8] came out at 0.194; in [9], 0.589; in test [10], 0.469. Also, the z-score in [2] was -0.632.

As for `COc1cc(O)c(C(=O)C=Cc2ccc3c(c2)OCO3)c(OC)c1`, the composite z-score in test [1] is -2.33; in test [3], -0.143; in [4], 0.283; in test [5], -0.582; in [6], 0.0438; in test [7] it was -0.332. In addition, the composite z-score in [8] was -0.219; in [9] it was -0.289; in test [10], 0.825. Besides, the z-score in [2] is -1.53.

On to `CCOC(=O)NN=C1C[C@@H](O)[C@@H](O)[C@@H]2[C@@H]3C(=O)N(c4ccc(F)cc4F)C(=O)[C@@H]3CC[C@@H]12`, for which the composite z-score in test [1] was 0.687; in [3], 0.292; in [4], -0.167; in test [5] it was -0.205; in test [6] it was -0.0087; in test [7], -0.108. Also, the composite z-score in [8] is -0.213; in test [9], 0.196; in [10], -0.234. The z-score in test [2] is 0.0324.

As to `CC(=O)OC[C@H]1OC(ON=CC[C@@H]2C=C[C@H](OC(C)=O)[C@@H](COC(C)=O)O2)[C@H](OC(C)=O)[C@@H](OC(C)=O)[C@@H]1OC(C)=O` (stereo not given in full), the composite z-score in test [1] was 0.781; in test [3], 0.624; in test [4], -0.0804; in [5] it was -0.819; in [6], -0.0957; in test [7], -0.154. Also, the results for the composite z-score in test [8], in [9] and in test [10] were -0.144, -0.0191 and -0.461, respectively. Moreover, the z-score in test [2] is -0.3.

Turning to `COc1ccc(COC(=O)NN=C2C[C@@H](O)[C@@H](O)[C@@H]3[C@@H]4C(=O)N(C5CCCCC5)C(=O)[C@@H]4CC[C@H]23)cc1`, the composite z-score in test [1] was -0.605; in test [3], -0.877; in test [4], 0.979; in test [5], -0.0278; in [6], -0.243; in test [7], -0.315. Moreover, the values for the composite z-score in test [8], in test [9] and in [10] were 0.051, 1.03 and 0.161, respectively. The compound also had a z-score in [2] of -2.37.

In the case of `Cc1ccc(S(=O)(=O)N[C@H]2COC(=O)CC=C[C@H](C)[C@@H](NS(=O)(=O)c3ccc(C)cc3)COC(=O)CC=C[C@@H]2C)cc1`, the composite z-score was 0.584 in [1]; 0.518 in [3]; -0.324 in [4]; -0.6 in [5]; -0.351 in [6]; -0.476 in [7]. The composite z-score in [8] is -0.0381; in [9] it was -0.129; in test [10], 0.149. This compound also gave a z-score in [2] of -0.622.

With `COC(=O)[C@@H]1CC[C@H](C)[C@@H](c2ccc(C)cc2)N1C(=O)c1ccc(C=NO[C@@H]2O[C@H](COC(C)=O)[C@@H](OC(C)=O)[C@H](OC(C)=O)[C@H]2OC(C)=O)cc1`, the composite z-score in test [1] was 0.918; in test [3], 0.368; in test [4], 0.0167; in [5], -0.371; in test [6], -0.124; in test [7], 0.313. Further, the figures for the composite z-score in test [8], in [9] and in test [10] were -0.0208, 0.218 and 0.884, respectively. The same compound displayed a z-score in test [2] of -0.465.

On to `CC(=O)OC[C@H]1O[C@H](C#Cc2ccccc2)C=C[C@@H]1OC(C)=O`, for which the composite z-score in test [1] is -0.234; in [3] it was 0.711; in [4] it was -0.376; in test [5], -0.449; in [6] it was -0.119; in test [7] it was -0.124. The composite z-score in test [8] was 0.115; in [9], 0.288; in test [10], -0.686. This compound yielded a z-score in [2] of -2.92.

On to `COC(=O)CC=C[C@@H](C)[C@@H](C=NO[C@@H](C)c1cc(-c2c(C)cc(C)cc2C)no1)NS(=O)(=O)c1ccc(C)cc1`, for which the composite z-score in test [1] is -0.707; in test [3], -1.36; in [4], -0.3; in test [5], 0.573; in test [6], -0.202; in test [7], -0.138. The figures for the composite z-score in [8], in test [9] and in test [10] were 0.0011, -0.436 and -0.744, respectively. In [2], the z-score was -1.6.

These data come from PubChem BioAssay.
